The record followed here is PubChem BioAssay (Tox21).

“And” between values parts separate entries of the source, which are not always exact repeats. Equal values may be shown once. Records with an inconclusive call do not appear. Where a call stands in place of a potency, no number is given. Some compounds were tested as several samples or in several runs, with calls that do not always agree. The source made the active and inactive calls. Unless noted, calls follow the shape of the dose curve; as a rule, active = well fitted curve in the direction sought with a large enough effect in the repeat runs; inconclusive = weak or mixed curves; inactive = no such curve, though single readings can be large; an effect the other way counts as inactive or inconclusive.

A short description of one assay: qHTS assay to identify small molecule antagonists of the progesterone receptor (PR) signaling pathway - cell viability counter screen (AID 1346798). Also: nearly all actives have a fitted effect of over 50% in size. Particulars: PR-UAS-bla HEK293T viability, CellTiter-Glo luminescence, 16 h; series mostly up to 92.4 µM. The method, boiled down:
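Measures cytotoxicity in parallel with the PR antagonist reporter read: HEK293T PR-UAS-bla cells get compound and R5020 for 16 hr, and remaining viable cells are quantified by CellTiter-Glo luminescence.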
Consider `COP(=O)(OC)OC`, for which the Potency entry was “inactive”.
On the same count and under the same terms, the result for `O=C(O)C(F)(F)C(F)(F)C(F)(F)C(F)(F)C(F)(F)C(F)(F)C(F)(F)F` reads “inactive”; that for `c1ccc(-c2cccc(-c3ccccc3)c2)cc1`, “inactive”; that for `CC(C)(OOC(C)(C)c1ccccc1)c1ccccc1`, “inactive”.
Still for that read-out and setting: the result for `CCOc1cc(Oc2ccc(C(F)(F)F)cc2Cl)ccc1[N+](=O)[O-]` reads “inactive”; that for `O=C(NC(=O)c1c(F)cccc1F)Nc1ccc(Cl)cc1`, “inactive”; that for `C#C[C@]1(O)CC[C@H]2[C@@H]3CCC4=CC(=O)CC[C@]4(C)[C@H]3CC[C@@]21C`, “inactive”.
On the same count and under the same terms, the result for `CCOCN(C(=O)CCl)c1c(C)cccc1CC` reads “inactive”; that for `Nc1ccncc1`, “inactive”.
Consider `Cc1ccccc1[N+](=O)[O-]`, for which the Potency entry was “inactive”.
The same measure, in the same setting: the result for `O=Cc1ccco1` reads “inactive”; that for `CCOc1cc(C=O)ccc1O`, “inactive”; that for `Nc1ccc(Cl)c(Cl)c1`, “inactive”.
The same measure, in the same setting: under `CCC(CC)Nc1c([N+](=O)[O-])cc(C)c(C)c1[N+](=O)[O-]` stands “inactive”.
As for `COc1ccc(C=O)cc1`, the Potency result was “inactive”.
As for `c1ccc(NNc2ccccc2)cc1`, the Potency result was “inactive”.
With `CC1(C)C(C=C(Cl)Cl)C1C(=O)OC(C#N)c1cccc(Oc2ccccc2)c1` (configuration not stated), the Potency result is “inactive”.
Still for that read-out and setting: the result for `CC(C)c1ccc(CO)cc1` reads “inactive”; that for `CCCCCCCCCCCOC(=O)c1ccccc1C(=O)OCCCCCCCCCCC`, “inactive”; that for `N#CC(Br)Br`, “inactive”.
`COc1ccc(C(CN(C)C)C2(O)CCCCC2)cc1` (configuration not stated): the Potency entry is “inactive”.
Turning to `C=CCN(CC=C)C(=O)C(Cl)Cl`, the Potency entry was “inactive”.
Same read-out and setting: under `CCCCC(CC)COC(=O)c1ccc(C(=O)OCC(CC)CCCC)c(C(=O)OCC(CC)CCCC)c1` (configuration not stated) stands “inactive”.
On the same count and under the same terms, the result for `c1ccc(P(c2ccccc2)c2ccccc2)cc1` reads “inactive”; that for `Oc1c(Cl)c(Cl)c(Cl)c(Cl)c1Cl`, “inactive”.
Still for that read-out and setting: the result for `Oc1cc(Cl)c(Cl)cc1Cl` reads “inactive”.
`NNC(=S)NN`: the Potency result is “inactive”.
Still for that read-out and setting: under `O=P(O)(O)CCCl` stands “inactive”; under `Nc1ccc(-c2ccccc2)cc1`, “inactive”.
On the same count and under the same terms, the result for `Cc1ccc2c(c1N)C(=O)c1ccccc1C2=O` reads “inactive”.

The nature of the next assay: qHTS assay to identify small molecule agonists of the progesterone receptor (PR) signaling pathway - cell viability counter screen (AID 1346799; calls by dose curve; also: nearly all actives have a fitted effect of over 45% in size; also: potency is read from the fitted curve at half-maximal effect). The conditions noted are these: PR-UAS-bla HEK293T viability, CellTiter-Glo luminescence, 16 h; series mostly up to 92.4 µM. In short, it runs like this:
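Using the same plates as the PR reporter screen, HEK293T PR-UAS-bla cells received compounds for 16 hr at 37C and were then lysed with CellTiter-Glo; luminescence was read 30 min later at room temperature.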
In the case of `COP(=O)(OC)OC`, the Potency entry is “inactive”.
Same read-out and setting: under `Cc1ccc(OP(=O)(Oc2ccc(C)cc2)Oc2ccc(C)cc2)cc1` stands “inactive”.
Turning to `c1ccc(-c2cccc(-c3ccccc3)c2)cc1`, the Potency result is “inactive”.
With `CC(C)(OOC(C)(C)c1ccccc1)c1ccccc1`, the Potency result was “inactive”.
The same measure, in the same setting: under `O=C(NC(=O)c1c(F)cccc1F)Nc1ccc(Cl)cc1` stands “inactive”; under `C#C[C@]1(O)CC[C@H]2[C@@H]3CCC4=CC(=O)CC[C@]4(C)[C@H]3CC[C@@]21C`, “inactive”.
As for `CCOCN(C(=O)CCl)c1c(C)cccc1CC`, the Potency entry was “inactive”.
For the compound `Nc1ccncc1`, the Potency entry is “inactive”.
Take `Cc1ccccc1[N+](=O)[O-]`: the Potency entry is “inactive”.
The same measure, in the same setting: under `O=Cc1ccco1` stands “inactive”.
For the compound `CCOc1cc(C=O)ccc1O`, the Potency entry was “inactive”.
For the compound `Nc1ccc(Cl)c(Cl)c1`, the Potency entry is “inactive”.
Consider `CCC(CC)Nc1c([N+](=O)[O-])cc(C)c(C)c1[N+](=O)[O-]`, for which the Potency entry was “inactive”.
With `COc1ccc(C=O)cc1`, the Potency result is “inactive”.
Same read-out and setting: the result for `CCCCNC(=O)n1c(NC(=O)OC)nc2ccccc21` reads “inactive”.
Same read-out and setting: under `c1ccc(NNc2ccccc2)cc1` stands “inactive”; under `CC1(C)C(C=C(Cl)Cl)C1C(=O)OC(C#N)c1cccc(Oc2ccccc2)c1` (configuration not stated), “inactive”.
`Cc1c(COC(=O)[C@@H]2[C@H](/C=C(\Cl)C(F)(F)F)C2(C)C)cccc1-c1ccccc1`: the Potency result is “inactive and 54.3 µM (active)”.
Still for that read-out and setting: the result for `CC(C)c1ccc(CO)cc1` reads “inactive”; that for `CCCCCCCCCCCOC(=O)c1ccccc1C(=O)OCCCCCCCCCCC`, “inactive”.
Regarding `N#CC(Br)Br`, the Potency entry is “inactive”.
Still for that read-out and setting: under `COc1ccc(C(CN(C)C)C2(O)CCCCC2)cc1` (configuration not stated) stands “inactive”; under `C=CCN(CC=C)C(=O)C(Cl)Cl`, “inactive”.
On to `CCCCC(CC)COC(=O)c1ccc(C(=O)OCC(CC)CCCC)c(C(=O)OCC(CC)CCCC)c1` (configuration not stated), for which the Potency result was “inactive”.
Still for that read-out and setting: the result for `c1ccc(P(c2ccccc2)c2ccccc2)cc1` reads “inactive”; that for `NNC(=S)NN`, “inactive”.
The same measure, in the same setting: the result for `O=P(O)(O)CCCl` reads “inactive”; that for `Nc1ccc(-c2ccccc2)cc1`, “inactive”; that for `Cc1ccc2c(c1N)C(=O)c1ccccc1C2=O`, “inactive”.

A further assay can be described thus: qHTS assay to identify small molecule antagonists of the TGF-beta/Smad signaling pathway - cell viability counter screen (AID 1346824). Also: nearly all actives have a fitted effect of over 50% in size. The conditions noted are these: SBE-bla HEK293T viability, CellTiter-Glo luminescence; series mostly up to 76.8 µM. In short, it runs like this:
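SBE-bla HEK 293T cells, incubated overnight, then compound plus 0.25 ng/mL TGF-beta1 (stock added) for 5 hr at 37 C. Viability was read in the same wells by CellTiter-Glo luminescence after 30 min at room temperature.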
Turning to `COP(=O)(OC)OC`, the Potency result is “inactive”.
Same read-out and setting: under `Cc1ccc(OP(=O)(Oc2ccc(C)cc2)Oc2ccc(C)cc2)cc1` stands “inactive”; under `CCC(C)(c1ccc(O)cc1)c1ccc(O)cc1`, “inactive”; under `O=C(O)C(F)(F)C(F)(F)C(F)(F)C(F)(F)C(F)(F)C(F)(F)C(F)(F)F`, “inactive”.
In the case of `c1ccc(-c2cccc(-c3ccccc3)c2)cc1`, the Potency entry is “inactive”.
Still for that read-out and setting: under `CC(C)(OOC(C)(C)c1ccccc1)c1ccccc1` stands “inactive”; under `CCOc1cc(Oc2ccc(C(F)(F)F)cc2Cl)ccc1[N+](=O)[O-]`, “inactive”.
On the same count and under the same terms, the result for `O=C(NC(=O)c1c(F)cccc1F)Nc1ccc(Cl)cc1` reads “inactive”; that for `C#C[C@]1(O)CC[C@H]2[C@@H]3CCC4=CC(=O)CC[C@]4(C)[C@H]3CC[C@@]21C`, “inactive”.
Still for that read-out and setting: under `CCOCN(C(=O)CCl)c1c(C)cccc1CC` stands “inactive”.
For the compound `Nc1ccncc1`, the Potency result was “inactive”.
The same measure, in the same setting: the result for `Cc1ccccc1[N+](=O)[O-]` reads “inactive”.
The same measure, in the same setting: under `c1cc(OCC2CO2)ccc1Cc1ccc(OCC2CO2)cc1` (configuration not stated) stands “inactive”; under `O=Cc1ccco1`, “inactive”; under `CCOc1cc(C=O)ccc1O`, “inactive”.
Still for that read-out and setting: the result for `Nc1ccc(Cl)c(Cl)c1` reads “inactive”.
As for `CCC(CC)Nc1c([N+](=O)[O-])cc(C)c(C)c1[N+](=O)[O-]`, the Potency result was “inactive”.
In the case of `COc1ccc(C=O)cc1`, the Potency entry was “inactive”.
As for `CCCCNC(=O)n1c(NC(=O)OC)nc2ccccc21`, the Potency entry is “inactive”.
On the same count and under the same terms, under `c1ccc(NNc2ccccc2)cc1` stands “inactive”; under `CC1(C)C(C=C(Cl)Cl)C1C(=O)OC(C#N)c1cccc(Oc2ccccc2)c1` (configuration not stated), “inactive”.
The same measure, in the same setting: the result for `CCCCCCCCC(=O)NCc1ccc(O)c(OC)c1` reads “inactive”; that for `Cc1c(COC(=O)[C@@H]2[C@H](/C=C(\Cl)C(F)(F)F)C2(C)C)cccc1-c1ccccc1`, “inactive”; that for `CC(C)c1ccc(CO)cc1`, “inactive”.
Take `CCCCCCCCCCCOC(=O)c1ccccc1C(=O)OCCCCCCCCCCC`: the Potency entry was “inactive”.
The same measure, in the same setting: under `N#CC(Br)Br` stands “inactive”; under `COc1ccc(C(CN(C)C)C2(O)CCCCC2)cc1` (configuration not stated), “inactive”.
Consider `C=CCN(CC=C)C(=O)C(Cl)Cl`, for which the Potency entry is “inactive”.
The same measure, in the same setting: the result for `CCOC(=O)C(C)OC(=O)c1cc(Oc2ccc(C(F)(F)F)cc2Cl)ccc1[N+](=O)[O-]` (configuration not stated) reads “inactive”; that for `CCCCC(CC)COC(=O)c1ccc(C(=O)OCC(CC)CCCC)c(C(=O)OCC(CC)CCCC)c1` (configuration not stated), “inactive”; that for `c1ccc(P(c2ccccc2)c2ccccc2)cc1`, “inactive”.
Same read-out and setting: the result for `Oc1c(Cl)c(Cl)c(Cl)c(Cl)c1Cl` reads “inactive”; that for `Oc1cc(Cl)c(Cl)cc1Cl`, “inactive”; that for `NNC(=S)NN`, “inactive”.
On the same count and under the same terms, the result for `O=P(O)(O)CCCl` reads “inactive”.
With `Nc1ccc(-c2ccccc2)cc1`, the Potency entry was “inactive”.
Still for that read-out and setting: under `N#Cc1cc(Br)c(O)c(Br)c1` stands “inactive”.
For the compound `Cc1ccc2c(c1N)C(=O)c1ccccc1C2=O`, the Potency entry was “inactive”.
